# Assay outcomes: PubChem BioAssay, several laboratories
# This is a sample that favours compounds with a hit; in the whole collection about 3.6% have one here.
# TWEAK-Fn14 inh – blocks TWEAK-Fn14 interaction in a reporter cell assay; AID 1159606; TWEAK-stimulated Fn14 reporter cells, luciferase luminescence, 8 h; hit rate 2% among 360,000; inhibition, % at 10 µM; in the data active = inhibition above about 50%
# HSF1 inhib – HSF1 inhibition | hit rate 0.77% among 300,000 | activity change, negative = inhibition, % at 7.5 µM (by protocol) | NIH3T3-HGL HSE-luciferase, MG132-induced, luminescence 8 h; stronger effect = lower value;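 active = more than half of replicate wells show activity change below -50%, luminescence cut by over half; inconclusive = some wells, but at most half, below -50%; inactive = no replicate well below -50%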;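 also: luciferase reports HSF-1 transcriptional activity via heat shock element; 0% = median of DMSO wells and -100% = zero luminescence signal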
# TROY signal inh – TROY signaling inhibition. AID 1347056. inhibition, % at 10 µM. Q293 LMP1-TROYcd NF-kB luciferase reporter, 4 h. hit rate 0.98% among 360,000;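 active = compounds whose plate-normalised and pattern-corrected inhibition of the luciferase reporter signal at the single screening dose is 50% or more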
# HSF-1 act – increases HSF-1 driven luciferase reporter signal; hit rate 1.7% among 300,000; activation, % at 9 µM; AID 504408; NIH3T3-HGL HSF-1 luciferase reporter, MG132, 8 h; 100% = twice DMSO control signal;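 active = mean replicate activation of at least 50% with a set share of replicates each reaching 50%; inconclusive = only one of those two conditions met; inactive = mean below 50% and too few replicates reaching it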;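 also: 0% = median of the neutral control wells and 100% = twice that signal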
# LMP1 NFkB inh – reduces LMP1-driven NF-kappaB luciferase signal | LMP1-induced NF-kappaB luciferase reporter cells, luminescence | inhibition, % at 12.5 µM | hit rate 0.69% among 350,000; in the data active = inhibition above about 41%; inconclusive = no clear call, values can overlap the other calls;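 also: 0% = neutral control wells and 100% = reference inhibitor control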
# LGR2 antag – inhibitors of bursicon-induced Drosophila LGR2 receptor cAMP signaling | inhibition, % at 9.99 µM | HEK293 LGR2, CRE-luciferase, bursicon-stimulated, 4 h | hit rate 0.35% among 380,000;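 active = drop in luminescence signal, shown as inhibition above about 50% in the replicate tests, limit read from the data, passing the limit was not always enough; inconclusive = probably only some replicates passing the limit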;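 also: agonist challenge used bursicon conditioned medium at about half maximal strength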
# * marks the source's active call; other numbers are inactive results; ? = inconclusive; . = no result given.
SMILES,TWEAK-Fn14 inh,HSF1 inhib,TROY signal inh,HSF-1 act,LMP1 NFkB inh,LGR2 antag
O=C(N/N=C/c1cn(-c2ccccc2)nc1-c1cccs1)c1ccncc1,40,10,-21,27,-6,-30
COc1ccc(NS(=O)CCCc2ccccc2)cc1 (stereo unspecified),54*,.,42,.,.,-9
O=C(c1nnsc1S(=O)c1ccc(Cl)cc1)N1CCOCC1 (stereo unspecified),86*,194,51*,267*,23,.
COc1ccc(C(=O)NC2CCN(C(=S)NCc3ccco3)CC2)cc1,10,33,0,56*,-9,3
CO[C@@H]1CN(C)C(=O)c2cc(NS(C)(=O)=O)ccc2OC[C@H](C)N(CC2CC2)C[C@@H]1C,.,.,.,.,.,6
Cc1cc(O)c(C2=Nc3ccccc3SC(c3ccc(Cl)cc3)C2)c(=O)o1 (stereo unspecified),77*,-54*,75*,-63,10,37
Cc1ccc(OCC(=O)NC(=S)Nc2ccccn2)c(Br)c1,91*,-63*,79*,-66,21,71*
O=S(=O)(c1ccc2c(c1)C(=NO)c1cc(S(=O)(=O)N3CCCCC3)ccc1-2)N1CCCCC1,13,-94*,-22,-94,85*,.
CN(C)CCCN(C(=O)CCS(=O)(=O)c1ccccc1)c1nc2cc3c(cc2s1)OCO3,69*,33,56*,36,22,22
O=C(O)C1C2C=CC(C2)C1C(=O)Nc1ccc2c(c1)OCCO2 (stereo unspecified),65*,-57*,52*,-58,9,.
Cc1noc(C)c1NC(=O)N(C)C[C@H]1Oc2ccc(NS(C)(=O)=O)cc2CC(=O)N([C@@H](C)CO)C[C@@H]1C,.,.,.,.,.,-6
CC(=O)c1c(C)[nH]c(C(=O)Nc2ccc(C)cn2)c1C,95*,0,67*,23,58*,.
O=C(Nc1ccc(Cl)cc1Cl)C1=Cc2ccccc2OC1,13,32,-18,53*,-47,.
C[C@H]1CN([C@@H](C)CO)C(=O)c2cccc(NC(=O)Nc3ccc4c(c3)OCO4)c2O[C@@H]1CN(C)Cc1ccncc1,.,.,.,.,.,-45
O=C(C[C@@H]1C[C@@H]2c3cc(NC(=O)C4CCC4)ccc3O[C@@H]2[C@@H](CO)O1)NCc1ccccc1F,.,.,.,.,.,-3
O=C(CSc1cccc[n+]1[O-])NN(c1ccccc1)c1ccccc1,83*,4,-28,0,-6,-2
c1ccc2c(c1)CCN(c1ncnc3c1[nH]c1ccccc13)C2,85*,12,48,17,39,.
Cc1ccccc1NC(=O)Nc1ccc2c(c1)C(=O)N(C)[C@H]1CC[C@@H](CC(=O)O)O[C@H]1CO2,.,.,.,.,.,23
Cc1cc(C)c(C)c(SCC(=O)Nc2oc(C)c3c(C)n[nH]c(=O)c23)c1C,-2,1,0,-11,3,2
COCC(=O)Nc1ccc2c(c1)OC[C@@H](C)N(Cc1cccc(F)c1)C[C@H](C)[C@@H](OC)CN(C)C2=O,.,.,.,.,.,8
CCn1c(CNc2cccc(Cl)c2)nnc1SCC(=O)OC1CCCCC1,41,22,1,27,-3,.
O=C(/C=C/c1ccco1)Nc1ccc(C(=O)N2CCOCC2)cc1,-3,-1,-1,-6,0,2
O=C(/C=C/c1ccc(Cl)cc1)c1ccc([N+](=O)[O-])o1,88*,24,31,19,2,2
C=CCc1cccc(/C=N/n2cnnc2)c1O,10,5,-10,11,4,.
COc1cccc(CN2CCC3(CC2)CN(C(=O)C2CC2)[C@H](CO)c2[nH]c4cc(OC)ccc4c23)c1,.,.,.,.,.,15
SMILES,TWEAK-Fn14 inh,HSF1 inhib,TROY signal inh,HSF-1 act,LMP1 NFkB inh,LGR2 antag
CN(C)CC(=O)N1CC2(C1)[C@@H](c1ccccc1)[C@@H](CO)N2S(=O)(=O)c1ccccc1,.,.,.,.,.,9
Nc1ccc2c(c1)OC1(CCCC1)O2,90*,-89*,68*,-91,59*,15
Cc1ccc(NC(=O)CSc2nnc3ccccn23)c(Cl)c1,-9,.,-30,.,-17,-19
CC(C)[C@H](NC(=O)c1ccco1)C(=O)NCc1ccccc1,4,-7,2,-18,-2,-4
O=C(Nc1ccc(NC(=O)C2CCCCC2)cn1)c1ccco1,75*,8,30,26,37,.
Cc1noc(C)c1S(=O)(=O)Nc1ccc2c(c1)C(=O)N([C@H](C)CO)C[C@H](C)[C@H](CN(C)S(C)(=O)=O)OCCCC[C@@H](C)O2,.,.,.,.,.,6
CCCCc1ccc(NC(=O)c2cnccn2)cc1,64*,4,1,20,24,65*
CCN(CC)C(=O)c1ccc2nc([C@H]3C[C@H](O)[C@@H](CO)O3)[nH]c2c1,5,.,1,.,.,1
COc1cccc(/C=C2\CCc3ccccc3C2=O)c1,61*,13,25,11,-15,36
Nc1c(S(=O)(=O)c2cccs2)c2nc3ccccc3nc2n1Cc1ccccc1,17,1,41,10,-16,.
O=[N+]([O-])c1ccc(-[n+]2ccc3ccccc3c2)c([N+](=O)[O-])c1,57*,26,-19,16,11,-4
Cn1ncc([N+](=O)[O-])c1C(=O)NC1CCCCCC1,11,-5,9,-12,-3,1
O=C(O)/C=C/C(=O)Nc1ccccc1C(=O)OCC(=O)c1ccc2c(c1)OCCO2,31,.,53*,.,4,17
Cc1cccc(/C(N)=N/OC(=O)c2cccnc2)c1,2,14,-45,38,-10,-62
Cc1ccc(S(=O)(=O)N2CCCCC2)cc1NC(=O)Cn1ncc(Cl)c(Cl)c1=O,100*,.,80*,.,-31,54*
CC(=O)OCCN1c2ccccc2Sc2cnccc21,39,.,9,.,11,11
CN(C)Cc1cn(CC[C@H]2CC[C@@H](NC(=O)Nc3ccc4c(c3)OCO4)[C@@H](CO)O2)nn1,.,.,.,.,.,-16
CCC(=O)N1CC(=O)N2[C@H](C1)[C@H](c1ccc(-c3cccnc3)cc1)[C@@H]2CO,.,.,.,.,.,0
O=C(CN1CCCC1)Nc1c2c(cc3c1CCC3)CCC2,-2,-64*,-15,-71,8,23
COc1ccc(OC)c(N/C=C/C(=O)c2ccccc2)c1,101*,-43,81*,-54,72*,96*
COc1ccc(NC(C)=O)cc1NC(C)C(=O)Nc1cccc2ccccc12 (stereo unspecified),37,-6,57*,-11,5,-1
COc1ccc(Cl)cc1-c1nc(-c2ccc(NC(=O)c3ccncc3)cc2)no1,19,-4,0,4,2,.
CCc1ccc(N(CC(=O)NC(C)(C)CC)C(=O)CCC(=O)Nc2nccs2)cc1,1,-3,-9,0,4,-4
Cc1cccc(N2CCN(C(=O)C3CCN(c4ncnc5c4nc4n5CCCCC4)CC3)CC2C)c1 (stereo unspecified),51*,-7,52*,-8,19,5
O=c1[nH][nH]c(-c2ccccc2)c1-c1ccccc1,-3,.,1,.,-5,-51
